This passage reports IRF reporter results from the supplement of paper PMC10646978.

Molecules are shown by their SMILES. ± gives the standard deviation.

One assay deals with RAW-Dual (murine macrophage reporter line). Nature of the assay: IRF reporter (Lucia luciferase) activity fold change vs agonist alone; higher = enhanced IRF activity. As to conditions: modulator concentration 10 µM; agonist: 3'3'-cGAMP 10 ug/mL. In a few lines:
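Overnight stimulation with a PRR agonist followed pre-incubation for 1 hour at 37 °C with compound at 10 μM final. This was done in RAW-Dual murine macrophage reporter cells seeded at 50 000 per well in 384-well plates. NF-κB (SEAP, QUANTI-Blue absorbance at 620 nm) and IRF (Lucia luciferase, QUANTI-Luc luminescence) were read from the supernatant. Each reporter's fold change relative to the mean agonist-only control on the same plate was averaged over replicate plates.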
Take `O=C(CSc1nc2c(c(=O)n1-c1ccccc1)SCC2)N1CCN(c2ccccc2)CC1`: the IRF reporter amounted to 1.15 ± 0.081.

`CCNC(=O)CCC/C=C\C[C@@H]1[C@@H](/C=C/C(O)CCc2ccccc2)[C@@H](O)C[C@@H]1O` (stereo not given in full): the IRF reporter was determined as 0.994 ± 0.055.

On to `CCOc1cc(CC(=O)N[C@@H](CC(C)C)c2ccccc2N2CCCCC2)ccc1C(=O)O`, for which the IRF reporter is 0.897 ± 0.039.

Turning to `CC1CC(=O)C2=C(C1)OC(N)=C(C#N)C2c1ccc(Cl)cc1` (stereo not given), the IRF reporter is 0.721 ± 0.03.

For `COc1ccc(C=NNC(=O)CSc2nnc(-c3ccncc3)n2-c2ccccc2)cc1OC`, the IRF reporter was 0.954 ± 0.05.

Turning to `COc1cc2c3cc1Oc1cc(ccc1O)OC1c4c(cc(OC)c(O)c4Oc4ccc(cc4)CC3N(C)CC2)CCN1C` (stereo not given), the IRF reporter turned out to be 0.793 ± 0.034.

For `O=C(C(Cl)Cl)N1CCN(Cc2ccccc2)CC1`, the IRF reporter was found to be 0.712 ± 0.032.

Take `Cl.Cl.O=C1c2c(O)ccc(O)c2C(=O)c2c(NCCNCCO)ccc(NCCNCCO)c21`: the IRF reporter worked out at 0.0431 ± 0.0042.

Consider `CC(C)NCC(O)COCCOc1ccc(C(C)(C)C)cc1.Cl` (stereo not given), for which the IRF reporter turned out to be 0.569 ± 0.034.

Take `O=c1[nH]cnc2scc(-c3ccc(Br)cc3)c12`: the IRF reporter turned out to be 1.14 ± 0.042.

As for `O=C(O)CCCCCN1C(=O)c2ccccc2C1=O`, the IRF reporter is 1.03 ± 0.034.

For the compound `CC1=C(C(=O)OCCN(Cc2ccccc2)c2ccccc2)C(c2cccc([N+](=O)[O-])c2)C(P2(=O)OCC(C)(C)CO2)=C(C)N1` (stereo not given), the IRF reporter was determined as 0.555 ± 0.028.

For the compound `c1cn2cc(-c3ccc4cn[nH]c4c3)nc(Nc3ccc(N4CCOCC4)cc3)c2n1`, the IRF reporter was found to be 0.24 ± 0.015.

Turning to `Cc1nc(-c2ccc(S(=O)(=O)NC3CCc4nc(N(C)C)ncc4C3)cc2)co1` (stereo not given), the IRF reporter was found to be 1.14 ± 0.074.

As for `CC(Oc1cccc(Cl)c1)C(=O)NCc1ccncc1` (stereo not given), the IRF reporter stood at 0.985 ± 0.057.

Turning to `C#Cc1cccc(Nc2ncnc3cc(OCCOC)c(OCCOC)cc23)c1.Cl`, the IRF reporter worked out at 0.292 ± 0.03.

On to `CCOC(=O)C1=C[C@]2(CC)CCCN3CCc4c(n1c1ccccc41)[C@@H]32`, for which the IRF reporter was determined as 0.998 ± 0.045.

Take `CC(=O)NC(CS)C(=O)O` (stereo not given): the IRF reporter was 0.946 ± 0.035.

As to `COc1ccc(Cl)cc1C(=O)Nc1cc(C(F)(F)F)cc(C(F)(F)F)c1`, the IRF reporter was 0.966 ± 0.024.

Consider `Cc1ccc(OCCCOc2cccc3cccnc23)c(Cl)c1`, for which the IRF reporter turned out to be 0.947 ± 0.077.

For `CCOc1ccc(Nc2oc(-c3ccc(COc4ccc(C)cc4)o3)nc2C#N)cc1`, the IRF reporter came to 0.998 ± 0.035.

As to `Cc1cn([C@H]2C=C[C@@H](CO)O2)c(=O)[nH]c1=O` [Prestw-1279], the IRF reporter was 0.969 ± 0.074.

For `CCc1ccc2ncc(C#N)c(Nc3cc(OC)c(OC)c(OC)c3)c2c1.Cl`, the IRF reporter amounted to 0.712 ± 0.038.

As for `Br.COc1ccc(C2=NN(c3nc(-c4ccc(OC)c(F)c4)cs3)C(c3ccc(OC)cc3)C2)cc1` (stereo not given), the IRF reporter came to 0.805 ± 0.071.

With `Cc1c(C)n2c3c(=O)n(Cc4ccccc4F)c(=O)n(C)c3nc2n1CCCN1CCOCC1`, the IRF reporter was found to be 1.11 ± 0.089.

Take `CNC(=O)c1ccccc1Sc1ccc2c(/C=C/c3ccccn3)n[nH]c2c1`: the IRF reporter stood at 0.0229 ± 0.0024.

As for `NC[C@@H]1O[C@H](O[C@@H]2[C@@H](CO)OC(O[C@@H]3[C@@H](O)[C@H](N)C[C@H](N)[C@H]3O[C@H]3O[C@H](CN)[C@@H](O)[C@H](O)[C@H]3N)[C@@H]2O)[C@H](N)[C@@H](O)[C@@H]1O.O=S(=O)(O)O` (stereo not given in full), the IRF reporter came to 0.908 ± 0.09.

`CS(=O)(=O)N(CC(=O)Nc1ccccc1Cl)c1ccc(Cl)c(C(F)(F)F)c1`: the IRF reporter was 1.52 ± 0.11.

In the case of `N#CC(=Cc1c(F)cccc1Cl)C(=O)Nc1ccc(Cl)cc1`, the IRF reporter turned out to be 0.746 ± 0.17.

On to `O=c1cc(CO)occ1O`, for which the IRF reporter amounted to 1.04 ± 0.041.

Turning to `O=C(NCC1CCCN1c1nccs1)C1CC1` (stereo not given), the IRF reporter was 0.973 ± 0.07.

Turning to `CCOCC(=O)Nc1ccc(N2CCCCC2=O)c(C)c1`, the IRF reporter was 0.899 ± 0.12.

As for `C[C@H](N[C@@H](CCc1ccccc1)C(=O)O)C(=O)N1CCC[C@H]1C(=O)O.O.O`, the IRF reporter was 1.17 ± 0.31.

Consider `CN(C)C1C(O)=C(C(N)=O)C(=O)C2(O)C(O)=C3C(=O)c4c(O)ccc(Cl)c4C(O)C3CC12.Cl` (stereo not given), for which the IRF reporter is 0.894 ± 0.038.

On to `Cc1ccc(CN2C3=NCCCN3c3ccccc32)cc1.Cl`, for which the IRF reporter came out at 0.881 ± 0.026.

Consider `O=C(O)c1ccc2c(c1)nc(Nc1cccc(Cl)c1)c1ccncc12`, for which the IRF reporter was found to be 0.993 ± 0.033.

With `COc1cc(Nc2ncc3c(n2)-c2ccc(Cl)cc2C(c2c(F)cccc2OC)=NC3)ccc1C(=O)O`, the IRF reporter was 0.974 ± 0.045.

As for `CC(C)CN(C[C@@H](O)[C@H](Cc1ccccc1)NC(=O)O[C@H]1CO[C@H]2OCC[C@H]21)S(=O)(=O)c1ccc(N)cc1.CCO`, the IRF reporter turned out to be 0.998 ± 0.056.

As for `OC(Cn1cncn1)(Cn1cncn1)c1ccc(F)cc1F`, the IRF reporter was 1.02 ± 0.052.

For `C=Cc1c(C)c2cc3nc(cc4[nH]c(cc5nc(cc1[nH]2)C(C)=C5CCC(=O)O)c(CCC(=O)OC)c4C)[C@@]1(C)C3=CC=C(C(=O)OC)[C@H]1C(=O)OC`, the IRF reporter was determined as 0.0175 ± 0.0038.

The assay is the same for the next values; noted with them: modulator concentration 10 µM; agonist: LPS 0.1 ug/mL.
As for `O=C(CSc1nc2c(c(=O)n1-c1ccccc1)SCC2)N1CCN(c2ccccc2)CC1`, the IRF reporter was determined as 0.879 ± 0.046.

Consider `CCNC(=O)CCC/C=C\C[C@@H]1[C@@H](/C=C/C(O)CCc2ccccc2)[C@@H](O)C[C@@H]1O` (stereo not given in full), for which the IRF reporter came to 0.961 ± 0.061.

For `CCOc1cc(CC(=O)N[C@@H](CC(C)C)c2ccccc2N2CCCCC2)ccc1C(=O)O`, the IRF reporter was found to be 1.22 ± 0.32.

For the compound `CC1CC(=O)C2=C(C1)OC(N)=C(C#N)C2c1ccc(Cl)cc1` (stereo not given), the IRF reporter was 1 ± 0.07.

Regarding `COc1ccc(C=NNC(=O)CSc2nnc(-c3ccncc3)n2-c2ccccc2)cc1OC`, the IRF reporter came to 1.04 ± 0.07.

`COc1cc2c3cc1Oc1cc(ccc1O)OC1c4c(cc(OC)c(O)c4Oc4ccc(cc4)CC3N(C)CC2)CCN1C` (stereo not given): the IRF reporter came out at 1.47 ± 0.23.

Take `O=C(C(Cl)Cl)N1CCN(Cc2ccccc2)CC1`: the IRF reporter turned out to be 1.25 ± 0.18.

`Cl.Cl.O=C1c2c(O)ccc(O)c2C(=O)c2c(NCCNCCO)ccc(NCCNCCO)c21`: the IRF reporter was determined as 0.0592 ± 0.012.

For the compound `CC(C)NCC(O)COCCOc1ccc(C(C)(C)C)cc1.Cl` (stereo not given), the IRF reporter was 1.31 ± 0.14.

Turning to `O=c1[nH]cnc2scc(-c3ccc(Br)cc3)c12`, the IRF reporter was determined as 1.65 ± 0.13.

Take `O=C(O)CCCCCN1C(=O)c2ccccc2C1=O`: the IRF reporter amounted to 1.35 ± 0.19.

Take `CC1=C(C(=O)OCCN(Cc2ccccc2)c2ccccc2)C(c2cccc([N+](=O)[O-])c2)C(P2(=O)OCC(C)(C)CO2)=C(C)N1` (stereo not given): the IRF reporter turned out to be 0.917 ± 0.15.

On to `c1cn2cc(-c3ccc4cn[nH]c4c3)nc(Nc3ccc(N4CCOCC4)cc3)c2n1`, for which the IRF reporter was 0.897 ± 0.12.

On to `Cc1nc(-c2ccc(S(=O)(=O)NC3CCc4nc(N(C)C)ncc4C3)cc2)co1` (stereo not given), for which the IRF reporter amounted to 1.21 ± 0.091.

For `CC(Oc1cccc(Cl)c1)C(=O)NCc1ccncc1` (stereo not given), the IRF reporter is 1.24 ± 0.13.

`C#Cc1cccc(Nc2ncnc3cc(OCCOC)c(OCCOC)cc23)c1.Cl`: the IRF reporter is 0.143 ± 0.039.

`CCOC(=O)C1=C[C@]2(CC)CCCN3CCc4c(n1c1ccccc41)[C@@H]32`: the IRF reporter was determined as 1.21 ± 0.15.

Turning to `CC(=O)NC(CS)C(=O)O` (stereo not given), the IRF reporter is 1.08 ± 0.18.

In the case of `COc1ccc(Cl)cc1C(=O)Nc1cc(C(F)(F)F)cc(C(F)(F)F)c1`, the IRF reporter turned out to be 1.54 ± 0.26.

Turning to `Cc1ccc(OCCCOc2cccc3cccnc23)c(Cl)c1`, the IRF reporter was determined as 1.32 ± 0.14.

In the case of `CCOc1ccc(Nc2oc(-c3ccc(COc4ccc(C)cc4)o3)nc2C#N)cc1`, the IRF reporter was 1.41 ± 0.24.

As for `Cc1cn([C@H]2C=C[C@@H](CO)O2)c(=O)[nH]c1=O` [Prestw-1279], the IRF reporter came out at 0.94 ± 0.092.

Take `CCc1ccc2ncc(C#N)c(Nc3cc(OC)c(OC)c(OC)c3)c2c1.Cl`: the IRF reporter is 0.607 ± 0.078.

As for `Br.COc1ccc(C2=NN(c3nc(-c4ccc(OC)c(F)c4)cs3)C(c3ccc(OC)cc3)C2)cc1` (stereo not given), the IRF reporter is 1.22 ± 0.08.

For the compound `Cc1c(C)n2c3c(=O)n(Cc4ccccc4F)c(=O)n(C)c3nc2n1CCCN1CCOCC1`, the IRF reporter was found to be 1.06 ± 0.14.

For the compound `CNC(=O)c1ccccc1Sc1ccc2c(/C=C/c3ccccn3)n[nH]c2c1`, the IRF reporter was found to be 0.485 ± 0.12.

For the compound `NC[C@@H]1O[C@H](O[C@@H]2[C@@H](CO)OC(O[C@@H]3[C@@H](O)[C@H](N)C[C@H](N)[C@H]3O[C@H]3O[C@H](CN)[C@@H](O)[C@H](O)[C@H]3N)[C@@H]2O)[C@H](N)[C@@H](O)[C@@H]1O.O=S(=O)(O)O` (stereo not given in full), the IRF reporter is 1.02 ± 0.081.

With `CS(=O)(=O)N(CC(=O)Nc1ccccc1Cl)c1ccc(Cl)c(C(F)(F)F)c1`, the IRF reporter was 1.35 ± 0.14.

Regarding `N#CC(=Cc1c(F)cccc1Cl)C(=O)Nc1ccc(Cl)cc1`, the IRF reporter was 1.3 ± 0.22.

As to `O=c1cc(CO)occ1O`, the IRF reporter is 1.28 ± 0.12.

`O=C(NCC1CCCN1c1nccs1)C1CC1` (stereo not given): the IRF reporter was determined as 1.03 ± 0.23.

In the case of `CCOCC(=O)Nc1ccc(N2CCCCC2=O)c(C)c1`, the IRF reporter was 1.06 ± 0.14.

For `C[C@H](N[C@@H](CCc1ccccc1)C(=O)O)C(=O)N1CCC[C@H]1C(=O)O.O.O`, the IRF reporter worked out at 0.953 ± 0.057.

For `CN(C)C1C(O)=C(C(N)=O)C(=O)C2(O)C(O)=C3C(=O)c4c(O)ccc(Cl)c4C(O)C3CC12.Cl` (stereo not given), the IRF reporter was 1.19 ± 0.14.

Regarding `Cc1ccc(CN2C3=NCCCN3c3ccccc32)cc1.Cl`, the IRF reporter turned out to be 1.27 ± 0.17.

Regarding `O=C(O)c1ccc2c(c1)nc(Nc1cccc(Cl)c1)c1ccncc12`, the IRF reporter came to 1.39 ± 0.32.

In the case of `COc1cc(Nc2ncc3c(n2)-c2ccc(Cl)cc2C(c2c(F)cccc2OC)=NC3)ccc1C(=O)O`, the IRF reporter is 1.06 ± 0.062.

For `CC(C)CN(C[C@@H](O)[C@H](Cc1ccccc1)NC(=O)O[C@H]1CO[C@H]2OCC[C@H]21)S(=O)(=O)c1ccc(N)cc1.CCO`, the IRF reporter is 0.982 ± 0.12.

As for `OC(Cn1cncn1)(Cn1cncn1)c1ccc(F)cc1F`, the IRF reporter was 1.46 ± 0.096.

Take `C=Cc1c(C)c2cc3nc(cc4[nH]c(cc5nc(cc1[nH]2)C(C)=C5CCC(=O)O)c(CCC(=O)OC)c4C)[C@@]1(C)C3=CC=C(C(=O)OC)[C@H]1C(=O)OC`: the IRF reporter came out at 0.0424 ± 0.018.
